Data from PubChem BioAssay (NCI).
The panel holds about 79,000 compounds, 15% with a hit somewhere; the sample as a whole holds those more often. Active and inactive are the calls of the source. No stated cut-off is given here; in the data, active means growth inhibition above about 70%; inactive means the rest.

Key:
[1] = NCI Yeast Anticancer Drug Screen. Data for the rad52 strain (AID 147);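 further: 0% = growth of vehicle-treated control cultures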; conditions: S. cerevisiae rad52 mutant growth inhibition, stronger effect = higher value
Summary of the method: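 Compounds are applied to a genetically defined yeast strain lacking normal DNA damage repair, and inhibition of growth is expressed relative to cultures given vehicle only.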

[2] = NCI Yeast Anticancer Drug Screen. Data for the wt1 strain (AID 149);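 further: 0% = growth of vehicle-treated wt1 cultures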; conditions: S. cerevisiae wt1 strain (SPY 50644) growth inhibition, stronger effect = higher value
Summary of the method: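 Readout: yeast growth inhibition, normalised to vehicle controls, in the wt1 strain exposed to test compounds.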

[3] = NCI Yeast Anticancer Drug Screen. Data for the rad50EPP+ strain (AID 151);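 further: 0% = growth of vehicle-treated control cultures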; conditions: S. cerevisiae rad50 mutant strain, stronger effect = higher value
Summary of the method: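 Compounds were applied to the rad50EPP+ yeast strain, which bears a defined DNA repair alteration, and growth inhibition was determined relative to vehicle-treated cultures.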

[4] = NCI Yeast Anticancer Drug Screen. Data for the mgt1 strain (AID 153); conditions: S. cerevisiae mgt1 mutant growth inhibition, stronger effect = higher value
Summary of the method: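 Strain: mgt1 yeast, one of a set carrying defined DNA damage repair or cell cycle control alterations. Compound-treated growth compared with vehicle.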

[5] = NCI Yeast Anticancer Drug Screen. Data for the rad50 strain (AID 155);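 further: 0% = growth of vehicle-only cultures of the same strain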; conditions: S. cerevisiae rad50 strain growth inhibition, stronger effect = higher value
Summary of the method: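 Compounds were tested on a yeast strain with an engineered DNA damage repair alteration; the reported value is growth inhibition normalised to vehicle treatment.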

[6] = NCI Yeast Anticancer Drug Screen. Data for the mec2-1 strain (AID 157); conditions: S. cerevisiae mec2-1 strain, stronger effect = higher value
Summary of the method: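 Strain: mec2-1 (DNA repair/cell cycle alteration). Compound exposure, then growth measured; inhibition expressed relative to vehicle.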

[7] = NCI Yeast Anticancer Drug Screen. Data for the rad14 strain (AID 159);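 further: 0% = growth of vehicle-treated control cultures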; conditions: S. cerevisiae rad14 strain growth inhibition, stronger effect = higher value
Summary of the method: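 Compound-treated yeast with a defined DNA-repair lesion; growth inhibition normalised to vehicle-treated cultures.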

[8] = NCI Yeast Anticancer Drug Screen. Data for the sgs1 mgt1 strain (AID 161);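 further: 0% = growth of cultures given vehicle only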; conditions: S. cerevisiae sgs1 mgt1 strain, stronger effect = higher value
Summary of the method: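 Mutant yeast exposed to compound; growth scored against vehicle-only wells.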

[9] = NCI Yeast Anticancer Drug Screen. Data for the cln2 rad14 strain (AID 165);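 further: 0% = growth equal to vehicle treated cultures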; conditions: S. cerevisiae cln2 rad14 strain, stronger effect = higher value
Summary of the method: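 Compounds are applied to the cln2 rad14 yeast strain, and growth is then compared with that of vehicle-treated cultures to give inhibition.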

[10] = NCI Yeast Anticancer Drug Screen. Data for the bub3 strain (AID 167); conditions: S. cerevisiae bub3 mutant strain, stronger effect = higher value
Summary of the method: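 Growth of a checkpoint-deficient yeast mutant is measured after compound exposure. Values represent inhibition relative to vehicle.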

[11] = NCI Yeast Anticancer Drug Screen. Data for the mlh1 strain (AID 171);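 further: 0% = growth of vehicle-treated control cultures of the same strain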; conditions: S. cerevisiae mlh1 strain growth inhibition, stronger effect = higher value
Summary of the method: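 Growth of the mutant yeast strain after compound exposure, expressed as inhibition relative to vehicle-only controls.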

[12] = NCI Yeast Anticancer Drug Screen. Data for the sgs1 strain (AID 173);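 further: 0% = growth of vehicle-only control cultures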; conditions: S. cerevisiae sgs1 mutant, stronger effect = higher value
Summary of the method: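 Growth of a yeast strain bearing a defined genetic alteration is measured after compound treatment. Inhibition is expressed relative to vehicle-only controls.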

[13] = NCI Yeast Anticancer Drug Screen. Data for the mlh1 rad18 strain (AID 175); conditions: S. cerevisiae mlh1 rad18 strain growth inhibition, stronger effect = higher value
Summary of the method: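 Read-out is yeast growth inhibition, calculated against vehicle-only controls. The compound was applied to a strain engineered with DNA damage repair alterations.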

[14] = NCI Yeast Anticancer Drug Screen. Data for the rad18 strain (AID 177); conditions: S. cerevisiae rad18 mutant growth inhibition, stronger effect = higher value
Summary of the method: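 Growth of the mutant yeast strain after compound exposure, normalised to vehicle-only cultures.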

[15] = NCI Yeast Anticancer Drug Screen. Data for the CLN2oe strain (AID 163);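 further: 0% = growth of vehicle-only control cultures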; conditions: S. cerevisiae CLN2oe strain, stronger effect = higher value
Summary of the method: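 Growth of a genetically modified yeast strain is measured after compound exposure and compared with cultures given vehicle alone.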

[16] = NCI Yeast Anticancer Drug Screen. Data for the wt2 strain (AID 169);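 further: 0% = growth of vehicle-treated yeast cultures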; conditions: S. cerevisiae wt2 strain growth inhibition, stronger effect = higher value
Summary of the method: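 This strain belongs to a panel of yeast strains with defined genetic alterations in DNA damage repair or cell cycle control. Compounds are applied, and growth inhibition is measured against vehicle-treated cultures.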

[17] = at 5.0 µM (retest, dose inferred, filed as 0.5)
[18] = at 50.0 µM (retest, dose inferred, filed as 5.0)

Measured: growth inhibition

CC1C(NNc2ccccc2)Oc2cc3c(cc2C1c1ccccc1O)OCO3 (stereo not drawn)
active: [1]; at 3.7 µM 99% | [1]; at 11.0 µM 99% | [1]; at 33.0 µM 94% | [1]; at 100.0 µM 94% | [2]; at 1.2 µM 72% | [2]; at 3.7 µM 98% | [2]; at 11.0 µM 99% | [2]; at 33.0 µM 96% | [2]; at 100.0 µM 95% | [3]; at 11.0 µM 71% | [3]; at 33.0 µM 90% | [3]; at 100.0 µM 91% | [4]; at 11.0 µM 99% | [4]; at 33.0 µM 93% | [4]; at 100.0 µM 94% | [5]; at 3.7 µM 95% | [5]; at 11.0 µM 98% | [5]; at 33.0 µM 93% | [5]; [18] 98% | [5]; at 50.0 µM 86.9% | [5]; at 100.0 µM 92% | [6]; at 3.7 µM 80% | [6]; at 11.0 µM 98% | [6]; at 33.0 µM 94% | [6]; [18] 97% | [6]; at 50.0 µM 88.2% | [6]; at 100.0 µM 94% | [7]; at 11.0 µM 99% | [7]; at 33.0 µM 93% | [7]; at 100.0 µM 93% | [8]; [18] 97% | [8]; at 50.0 µM 89.6% | [9]; [18] 97% | [9]; at 50.0 µM 90.8% | [10]; at 11.0 µM 98% | [10]; at 33.0 µM 93% | [10]; [18] 98% | [10]; at 50.0 µM 91.5% | [10]; at 100.0 µM 94% | [11]; at 11.0 µM 98% | [11]; at 33.0 µM 94% | [11]; at 100.0 µM 93% | [12]; at 1.2 µM 94% | [12]; at 3.7 µM 99% | [12]; at 11.0 µM 99% | [12]; at 33.0 µM 95% | [12]; at 100.0 µM 95% | [13]; [17] 83% | [13]; [18] 98% | [13]; at 50.0 µM 91.9% | [14]; at 3.7 µM 94% | [14]; at 11.0 µM 98% | [14]; at 33.0 µM 91% | [14]; at 100.0 µM 92%
inactive: [1]; at 1.2 µM 67% | [3]; at 1.2 µM -1% | [3]; at 3.7 µM 7% | [4]; at 1.2 µM -4% | [4]; at 3.7 µM 63% | [5]; at 1.2 µM 12% | [5]; [17] 17% | [6]; at 1.2 µM 7% | [6]; [17] 34% | [7]; at 1.2 µM -4% | [7]; at 3.7 µM 54% | [8]; [17] -26% | [9]; [17] 47% | [10]; at 1.2 µM -11% | [10]; at 3.7 µM 68% | [10]; [17] 67% | [11]; at 1.2 µM -6% | [11]; at 3.7 µM 61% | [14]; at 1.2 µM 12%

Cc1nn(-c2cc(Cl)ccc2[N+](=O)[O-])c(C)c1Cl
inactive: [1]; at 1.2 µM 1% | [1]; at 3.7 µM 3% | [1]; at 11.0 µM 2% | [1]; at 33.0 µM 3% | [1]; at 100.0 µM 2% | [2]; at 1.2 µM -1% | [2]; at 3.7 µM -1% | [2]; at 11.0 µM 1% | [2]; at 33.0 µM -1% | [2]; at 100.0 µM 2% | [3]; at 1.2 µM 4% | [3]; at 3.7 µM 8% | [3]; at 11.0 µM 14% | [3]; at 33.0 µM 19% | [3]; at 100.0 µM 10% | [4]; at 1.2 µM -2% | [4]; at 3.7 µM -2% | [4]; at 11.0 µM 4% | [4]; at 33.0 µM -8% | [4]; at 100.0 µM 7% | [5]; at 1.2 µM 0% | [5]; at 3.7 µM 1% | [5]; [17] -20% | [5]; at 11.0 µM -16% | [5]; at 33.0 µM 2% | [5]; [18] -9% | [5]; at 50.0 µM 50% | [5]; at 100.0 µM 2% | [6]; at 1.2 µM 7% | [6]; at 3.7 µM 0% | [6]; [17] -7% | [6]; at 11.0 µM 3% | [6]; at 33.0 µM 2% | [6]; [18] -18% | [6]; at 50.0 µM 54.1% | [6]; at 100.0 µM 4% | [8]; [17] -15% | [8]; [18] -10% | [8]; at 50.0 µM 43.6% | [15]; at 1.2 µM 1% | [15]; at 3.7 µM 2% | [15]; at 11.0 µM -2% | [15]; at 33.0 µM 4% | [15]; at 100.0 µM 5% | [9]; [17] 39% | [9]; [18] 4% | [9]; at 50.0 µM 26.1% | [10]; at 1.2 µM 1% | [10]; at 3.7 µM 7% | [10]; [17] -6% | [10]; at 11.0 µM 20% | [10]; at 33.0 µM 24% | [10]; [18] -6% | [10]; at 50.0 µM 64.2% | [10]; at 100.0 µM 16% | [16]; at 1.2 µM 0% | [16]; at 3.7 µM -1% | [16]; at 11.0 µM -1% | [16]; at 33.0 µM -1% | [16]; at 100.0 µM 0%
